The results in this text go back to PubChem BioAssay (NCI).

Assay [1] can be described thus: NCI Yeast Anticancer Drug Screen. Data for the rad50 strain (AID 155).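 Further: 0% = growth of vehicle-only cultures of the same strain.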 As to conditions: S. cerevisiae rad50 strain growth inhibition, stronger effect = higher value. The gist of the method:
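Compounds were tested on a yeast strain with an engineered DNA damage repair alteration; the reported value is growth inhibition normalised to vehicle treatment.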

Assay [2] is described as follows: NCI Yeast Anticancer Drug Screen. Data for the mec2-1 strain (AID 157). As to conditions: S. cerevisiae mec2-1 strain, stronger effect = higher value. In outline:
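mec2-1 yeast strain, carrying an alteration in DNA damage repair or cell cycle control, was exposed to compounds; growth inhibition was measured relative to vehicle-treated controls.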

The nature of assay [3]: NCI Yeast Anticancer Drug Screen. Data for the sgs1 mgt1 strain (AID 161).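 Further: 0% = growth of cultures given vehicle only.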 The conditions noted are these: S. cerevisiae sgs1 mgt1 strain, stronger effect = higher value. In outline:
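This yeast growth screen uses a strain with defined DNA-repair lesions; compound-treated growth is compared with vehicle-treated growth.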

Assay [4] can be described thus: NCI Yeast Anticancer Drug Screen. Data for the cln2 rad14 strain (AID 165).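 Further: 0% = growth equal to vehicle treated cultures.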 The conditions noted are these: S. cerevisiae cln2 rad14 strain, stronger effect = higher value. In outline:
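Yeast carrying cln2 and rad14 alterations (cell cycle control and DNA damage repair) were exposed to compounds. Growth inhibition was measured against vehicle-treated controls.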

A short description of assay [5]: NCI Yeast Anticancer Drug Screen. Data for the bub3 strain (AID 167). As to conditions: S. cerevisiae bub3 mutant strain, stronger effect = higher value. In outline: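 Growth of a checkpoint-deficient yeast mutant is measured after compound exposure. Values represent inhibition relative to vehicle.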
Assay [6] is described as follows: NCI Yeast Anticancer Drug Screen. Data for the mlh1 rad18 strain (AID 175). As to conditions: S. cerevisiae mlh1 rad18 strain growth inhibition, stronger effect = higher value. In outline:
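Growth inhibition of the yeast strain was measured after compound exposure and expressed relative to vehicle-treated controls. The strain carries defined defects in DNA damage repair.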

The mark [7] stands for this setting: at 5.0 µM (retest, dose inferred, filed as 0.5).
[8] abbreviates: at 50.0 µM (retest, dose inferred, filed as 5.0).

Molecules are shown by their SMILES. Several values for one entry are separate records, joined by “and”; a condition that tells them apart may be missing. Equal values may be shown once. The panel holds about 79,000 compounds, 15% with a hit somewhere; the sample as a whole holds those more often. Values without a mark were called inactive. Activity calls are given as the source filed them. No stated cut-off is given here; in the data, active means growth inhibition above about 70%; inactive means the rest.

With `CC(C)(C)C(Br)C(=O)NC(N)=O` (configuration not stated), the growth inhibition in assay [1] (setting [7]) is 1%; in assay [1] (setting [8]), -6%; in assay [1] (at 50.0 µM), -8%; in assay [2] (setting [7]) it was -4%; in assay [2] (setting [8]) it was 3%; in assay [2] (at 50.0 µM), -0.45%. Moreover, the growth inhibition in assay [3] (setting [7]) is 12%; in assay [3] (setting [8]), -7%; in assay [3] (at 50.0 µM), -19.4%; in assay [4] (setting [7]) it was -6%; in assay [4] (setting [8]), 2%; in assay [4] (at 50.0 µM), 82.2% (active). In addition, the growth inhibition in assay [5] (setting [7]) is -3%; in assay [5] (setting [8]), -3%; in assay [5] (at 50.0 µM), -12%; in assay [6] (setting [7]), -2%; in assay [6] (setting [8]) it was -8%; in assay [6] (at 50.0 µM), 16.3%.

For the molecule `O=S(=O)([O-])[O-].[Fe+2].c1ccc(/C(=N\Nc2ccccn2)c2ccccn2)cc1`, the growth inhibition was 3% in assay [1] (setting [7]); 33% in assay [1] (setting [8]); 12.9% in assay [1] (at 50.0 µM); -2% in assay [2] (setting [7]); 39% in assay [2] (setting [8]); 82.2% (active) in assay [2] (at 50.0 µM). For the same molecule, the growth inhibition in assay [3] (setting [7]) was -4%; in assay [3] (setting [8]), 22%; in assay [3] (at 50.0 µM) it was 16.1%; in assay [4] (setting [7]), -3%; in assay [4] (setting [8]) it was -8%; in assay [4] (at 50.0 µM), 13.5%. Also, the growth inhibition was 1% in assay [5] (setting [7]); 1% in assay [5] (setting [8]); 1.75% in assay [5] (at 50.0 µM); -3% in assay [6] (setting [7]); 7% in assay [6] (setting [8]); 25.8% in assay [6] (at 50.0 µM).

With `O=[N+]([O-])c1ccc(SC2CCCCCCC2Cl)c([N+](=O)[O-])c1` (configuration not stated), the growth inhibition in assay [1] (setting [7]) is 6%; in assay [1] (setting [8]), 22%; in assay [1] (at 50.0 µM), 22.1%; in assay [2] (setting [7]) it was 8%; in assay [2] (setting [8]), 41%; in assay [2] (at 50.0 µM) it was 4.3%. The growth inhibition in assay [3] (setting [7]) was 10%; in assay [3] (setting [8]) it was 76% (active); in assay [3] (at 50.0 µM), 30.1%; in assay [4] (setting [7]) it was -1%; in assay [4] (setting [8]) it was 29%; in assay [4] (at 50.0 µM), 14.8%. The growth inhibition in assay [5] (setting [7]) is 15%; in assay [5] (setting [8]), 85% (active); in assay [5] (at 50.0 µM), 20.5%; in assay [6] (setting [7]), 7%; in assay [6] (setting [8]), 53%; in assay [6] (at 50.0 µM), 72.8% (active).

For the molecule `ClCCN(CCCl)B(N(CCCl)CCCl)N(CCCl)CCCl`, the growth inhibition is -1% in assay [1] (setting [7]); -6% in assay [1] (setting [8]); 98.8% (active) in assay [1] (at 50.0 µM); -23% in assay [2] (setting [7]); 0% in assay [2] (setting [8]); 99.3% (active) in assay [2] (at 50.0 µM). Moreover, the growth inhibition in assay [3] (setting [7]) is -11%; in assay [3] (setting [8]), 10%; in assay [3] (at 50.0 µM), 99.1% (active); in assay [4] (setting [7]) it was 0%; in assay [4] (setting [8]), -2%; in assay [4] (at 50.0 µM), 99.2% (active). For the same molecule, the growth inhibition in assay [5] (setting [7]) is 3%; in assay [5] (setting [8]), -6%; in assay [5] (at 50.0 µM), 98.8% (active); in assay [6] (setting [7]), -13%; in assay [6] (setting [8]) it was -26%; in assay [6] (at 50.0 µM), 99.3% (active).

`c1cc[c]([Sn]([c]2ccccc2)([c]2ccccc2)[c]2ccccc2)cc1`: the growth inhibition in assay [1] (setting [7]) is -2%; in assay [1] (setting [8]), -3%; in assay [1] (at 50.0 µM) it was 60.2%; in assay [2] (setting [7]), -3%; in assay [2] (setting [8]), 1%; in assay [2] (at 50.0 µM), 53.4%. Moreover, the growth inhibition in assay [3] (setting [7]) was 0%; in assay [3] (setting [8]) it was -2%; in assay [3] (at 50.0 µM), 86.5% (active); in assay [4] (setting [7]) it was -1%; in assay [4] (setting [8]), -4%; in assay [4] (at 50.0 µM), -20.4%. Further, the growth inhibition in assay [5] (setting [7]) was 2%; in assay [5] (setting [8]), 2%; in assay [5] (at 50.0 µM), 46%; in assay [6] (setting [7]), 1%; in assay [6] (setting [8]), -4%; in assay [6] (at 50.0 µM) it was 81.9% (active).

For `Cl[C](Cl)(Cl)[Hg][c]1ccccc1`, the growth inhibition in assay [1] (setting [7]) is 99% (active); in assay [1] (setting [8]), 99% (active); in assay [1] (at 50.0 µM), 88% (active); in assay [2] (setting [7]), 100% (active); in assay [2] (setting [8]) it was 99% (active); in assay [2] (at 50.0 µM), 93.8% (active). The growth inhibition is 100% (active) in assay [3] (setting [7]); 99% (active) in assay [3] (setting [8]); 92.7% (active) in assay [3] (at 50.0 µM); 99% (active) in assay [4] (setting [7]); 99% (active) in assay [4] (setting [8]); 91.7% (active) in assay [4] (at 50.0 µM). Further, the growth inhibition in assay [5] (setting [7]) is 99% (active); in assay [5] (setting [8]) it was 99% (active); in assay [5] (at 50.0 µM), 91.8% (active); in assay [6] (setting [7]), 99% (active); in assay [6] (setting [8]) it was 99% (active); in assay [6] (at 50.0 µM) it was 91.5% (active).

In the case of `[Cl][Pt+2][Cl].[NH-]C(c1ccccc1)C([NH-])c1ccccc1` (configuration not stated), the growth inhibition in assay [1] (setting [7]) was -11%; in assay [1] (setting [8]) it was 10%; in assay [1] (at 50.0 µM) it was -22.9% and 11%; in assay [2] (setting [7]) it was 2%; in assay [2] (setting [8]), -8%; in assay [2] (at 50.0 µM) it was -21.4% and 0.25%. For the same molecule, the growth inhibition in assay [3] (setting [7]) is -10%; in assay [3] (setting [8]), 9%; in assay [3] (at 50.0 µM) it was 19% and 2.15%; in assay [4] (setting [7]), -23%; in assay [4] (setting [8]), -10%; in assay [4] (at 50.0 µM), 18.6% and 21.9%. For the same molecule, the growth inhibition in assay [5] (setting [7]) was -9%; in assay [5] (setting [8]), 4%; in assay [5] (at 50.0 µM) it was -2.7% and -2.2%; in assay [6] (setting [7]) it was -6%; in assay [6] (setting [8]) it was 2%; in assay [6] (at 50.0 µM), -17.6% and 29.3%.

`C[CH2][Sn]([Cl])([CH2]C)[O][Sn]([CH2]C)([CH2]C)[O][Sn]([Cl])([CH2]C)[CH2]C`: the growth inhibition in assay [1] (setting [7]) was 16%; in assay [1] (setting [8]) it was 79% (active); in assay [1] (at 50.0 µM), 76% (active); in assay [2] (setting [7]), 19%; in assay [2] (setting [8]), 84% (active); in assay [2] (at 50.0 µM), 81% (active). Further, the growth inhibition in assay [3] (setting [7]) was -17%; in assay [3] (setting [8]), 89% (active); in assay [3] (at 50.0 µM), 86.3% (active); in assay [4] (setting [7]), 15%; in assay [4] (setting [8]), 90% (active); in assay [4] (at 50.0 µM), 82.2% (active). The growth inhibition is 12% in assay [5] (setting [7]); 89% (active) in assay [5] (setting [8]); 83.2% (active) in assay [5] (at 50.0 µM); 11% in assay [6] (setting [7]); 77% (active) in assay [6] (setting [8]); 81.4% (active) in assay [6] (at 50.0 µM).

With `Clc1ccc(CCN2CCOCC2)c(Cl)c1`, the growth inhibition in assay [1] (setting [7]) was 4%; in assay [1] (setting [8]), 27%; in assay [1] (at 50.0 µM) it was 62.9%; in assay [2] (setting [7]) it was 0%; in assay [2] (setting [8]), 16%; in assay [2] (at 50.0 µM), 34.1%. Also, the growth inhibition was 0% in assay [3] (setting [7]); 42% in assay [3] (setting [8]); 54.4% in assay [3] (at 50.0 µM); 31% in assay [4] (setting [7]); 30% in assay [4] (setting [8]); 58.5% in assay [4] (at 50.0 µM). Moreover, the growth inhibition in assay [5] (setting [7]) is 23%; in assay [5] (setting [8]), 54%; in assay [5] (at 50.0 µM), 34.5%; in assay [6] (setting [7]), 5%; in assay [6] (setting [8]) it was 55%; in assay [6] (at 50.0 µM), 64.9%.
